Our source for the growth inhibition values is PubChem BioAssay (NCI).

Values joined by “and” are separate entries in the source; they are usually repeats but may differ in a detail not shown here. Equal values may be shown once. This is part of a sample that, as a whole, favours compounds with a hit. Of some 79,000 tested, about 15% had one in any assay. Some compounds were tested as several samples or in several runs, with calls that do not always agree. Active and inactive are the calls of the source. Cut-off read from the data, not from the text of the source: active = growth inhibition above about 70%; inactive = the rest.

The nature of one experiment: NCI Yeast Anticancer Drug Screen. Data for the bub3 strain (AID 167). The following applies: S. cerevisiae bub3 mutant strain, at 5.0 µM (retest, dose inferred, filed as 0.5), stronger effect = higher value. The procedure, abridged:
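Compounds were applied to a genetically altered yeast strain carrying a cell-cycle control defect. Growth inhibition was scored against vehicle-treated controls.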
With `OCC1OC(n2cnc3c(=S)nc[nH]c32)C(O)C1O` (centres undefined), the growth inhibition was 0% (inactive).

On to `CCOC(=O)C(C(=O)c1ccccc1)C(=O)c1ccccc1`, for which the growth inhibition was 35% (inactive).

With `COC1/C=C\C=C(/C)C(=O)Nc2cc3nc4ccc(Br)cc4oc-3c(c2=O)CC(C)CC(OC)C(O)C(C)/C=C(\C)C1OC(N)=O` (centres undefined), the growth inhibition was 94% (active).

On to `Nc1ccc([N+](=O)[O-])c(S(=O)(=O)O)c1`, for which the growth inhibition was -71% (inactive).

Turning to `CCOc1ccc2ccccc2c1C(Cc1ccc(Cl)cc1)NCCO` (centres undefined), the growth inhibition is -2% (inactive).

As for `O=C1C(=Cc2ccc(O)cc2)N=C(c2ccccc2)N1n1c(-c2ccccc2)nc2ccccc2c1=O`, the growth inhibition was 12% (inactive).

Consider `Cc1nc2ccccc2cc1CCl`, for which the growth inhibition was -69% (inactive).

Consider `Cc1cc(NS(=O)(=O)c2ccc(N=Nc3cc(N=Nc4ccc(S(=O)(=O)Nc5cc(C)nc(C)n5)cc4)c4c(NC(=O)C(Cl)Cl)cccc4c3OC(=O)C(Cl)Cl)cc2)nc(C)n1` (tested in a mixture with another compound), for which the growth inhibition was 21% (inactive).

As to `CCCCCCN(CCCCCC)C(=O)C1=C(C)NC(C)=C(C(=O)N(CCCCCC)CCCCCC)C1`, the growth inhibition is -5% (inactive).

For `O=[N+]([O-])Cc1cnc2nncn2n1`, the growth inhibition is -27% (inactive).

With `COc1ccc(N/N=C(\CCN(C)C)c2ccccc2)cc1`, the growth inhibition is -6% (inactive).

As for `O=C(O)/C(=C(/c1ccccc1)c1ccc(Cl)cc1)c1ccccc1`, the growth inhibition was 43% (inactive).

For the compound `c1ccc([P+](CCCCCCCC[P+](c2ccccc2)(c2ccccc2)c2ccccc2)(c2ccccc2)c2ccccc2)cc1`, the growth inhibition was 46% (inactive).

Take `OCCNc1nc(NCCO)c2nc(-c3ccccc3)c(-c3ccccc3)nc2n1`: the growth inhibition is 6% (inactive) and -1% (inactive).

In the case of `OC(c1ccccc1)(c1ccccc1)c1ccccc1` (tested in a mixture with another compound), the growth inhibition is -7% (inactive).

Take `CC(=O)Nc1c(Cl)c(Cl)c2c(c1Cl)Cc1cc(Cl)ccc1-2`: the growth inhibition is 99% (active).

`Cc1cc(C)nc(NS(=O)(=O)c2ccc(Nc3c4ccccc4nc4c(C(=O)NCCCN(CCO)CCO)cccc34)cc2)n1`: the growth inhibition was -14% (inactive).

Consider `CCn1c2ccccc2c2ccc(N=Cc3ccc(N(C)C)cc3)cc21`, for which the growth inhibition was -3% (inactive).

As for `O=C(C(=Cc1ccccc1)C(=O)c1ccccc1)c1ccccc1`, the growth inhibition is 84% (active).

Take `c1ccc(C2=NC(c3ccccc3)=NS(S3=NC(c4ccccc4)=NC(c4ccccc4)=N3)=N2)cc1` (centres undefined): the growth inhibition is 30% (inactive).

Take `Nc1nc(-c2ccccn2)cc2ccccc12`: the growth inhibition was 1% (inactive).

`CCN(CC)CCCn1c2cc(=O)c(=O)cc-2[nH]c2cc(C)ccc21`: the growth inhibition is 3% (inactive).

For the compound `COc1cc(O)ccc1C(=S)SC`, the growth inhibition was -5% (inactive).

As for `O=[N+]([O-])C1=C(c2ccccc2)SC=C(c2ccccc2)S1`, the growth inhibition was 48% (inactive) and 50% (inactive).

On to `N#CC1(C2SCCS2=O)C2=C(C(=O)c3ccccc3C2=O)N2CCCC21` (centres undefined), for which the growth inhibition is 33% (inactive).

As to `O=C1C=CC(=O)C(C2OC(=O)C(Br)=C2Br)=C1` (centres undefined), the growth inhibition was -9% (inactive).

As to `CN1CCN(CCCN2c3ccccc3Sc3ccc(C(F)(F)F)cc32)CC1`, the growth inhibition is -13% (inactive) and -27% (inactive).

With `Cc1ccc(S(=O)(=O)C23C(N=NC2(C)C)C3(C)C)cc1` (centres undefined), the growth inhibition was 15% (inactive).

On to `COC(=O)C(=O)C(C(=O)C(c1ccccc1)c1ccccc1)c1nc2n(c1O)/C(=N/C(=O)Nc1ccc(Cl)cc1)N=N2` (centres undefined), for which the growth inhibition is -1% (inactive).

As for `O=C(O)c1ccc2c(c1)Cc1cc([N+](=O)[O-])ccc1-2`, the growth inhibition is -10% (inactive).

In the case of `O=c1[nH]c2cc([N+](=O)[O-])ccc2nc1/C=C(\O)c1ccc([N+](=O)[O-])cc1`, the growth inhibition is 11% (inactive).

As for `c1ccc(C(c2ccccc2)n2ccnc2)cc1`, the growth inhibition was -57% (inactive).

On to `c1ccc2c(c1)CNc1ccccc1-2`, for which the growth inhibition was 47% (inactive).

`COC(=O)c1nnn(-c2ccc(S(N)(=O)=O)cc2)c1N`: the growth inhibition is -22% (inactive).

As to `COC(=O)c1ccc(O)c(OC)c1`, the growth inhibition is 12% (inactive).

Turning to `O=c1[nH]c(SCc2c(Cl)c(Cl)c(Cl)c(Cl)c2Cl)nc(=S)[nH]1`, the growth inhibition is 14% (inactive).

Take `Cc1nc2c(ccc3[nH]c4ccccc4c32)s1`: the growth inhibition was 8% (inactive).

The experiment is the same for the next values; noted with them: S. cerevisiae bub3 mutant strain, at 50.0 µM (retest, dose inferred, filed as 5.0), stronger effect = higher value.
For the compound `OCC1OC(n2cnc3c(=S)nc[nH]c32)C(O)C1O` (centres undefined), the growth inhibition was -3% (inactive).

Regarding `CCOC(=O)C(C(=O)c1ccccc1)C(=O)c1ccccc1`, the growth inhibition was 92% (active).

For the compound `COC1/C=C\C=C(/C)C(=O)Nc2cc3nc4ccc(Br)cc4oc-3c(c2=O)CC(C)CC(OC)C(O)C(C)/C=C(\C)C1OC(N)=O` (centres undefined), the growth inhibition was 97% (active).

In the case of `Nc1ccc([N+](=O)[O-])c(S(=O)(=O)O)c1`, the growth inhibition was -57% (inactive).

Turning to `CCOc1ccc2ccccc2c1C(Cc1ccc(Cl)cc1)NCCO` (centres undefined), the growth inhibition is -3% (inactive).

Turning to `O=C1C(=Cc2ccc(O)cc2)N=C(c2ccccc2)N1n1c(-c2ccccc2)nc2ccccc2c1=O`, the growth inhibition was 57% (inactive).

Turning to `Cc1nc2ccccc2cc1CCl`, the growth inhibition is 76% (active).

In the case of `Cc1cc(NS(=O)(=O)c2ccc(N=Nc3cc(N=Nc4ccc(S(=O)(=O)Nc5cc(C)nc(C)n5)cc4)c4c(NC(=O)C(Cl)Cl)cccc4c3OC(=O)C(Cl)Cl)cc2)nc(C)n1` (tested in a mixture with another compound), the growth inhibition was 90% (active).

Regarding `CCCCCCN(CCCCCC)C(=O)C1=C(C)NC(C)=C(C(=O)N(CCCCCC)CCCCCC)C1`, the growth inhibition was 17% (inactive).

Turning to `O=[N+]([O-])Cc1cnc2nncn2n1`, the growth inhibition was 99% (active).

Consider `COc1ccc(N/N=C(\CCN(C)C)c2ccccc2)cc1`, for which the growth inhibition was 78% (active).

For the compound `O=C(O)/C(=C(/c1ccccc1)c1ccc(Cl)cc1)c1ccccc1`, the growth inhibition is 99% (active).

`c1ccc([P+](CCCCCCCC[P+](c2ccccc2)(c2ccccc2)c2ccccc2)(c2ccccc2)c2ccccc2)cc1`: the growth inhibition is 98% (active).

Take `OCCNc1nc(NCCO)c2nc(-c3ccccc3)c(-c3ccccc3)nc2n1`: the growth inhibition is 61% (inactive) and 43% (inactive).

For `OC(c1ccccc1)(c1ccccc1)c1ccccc1` (tested in a mixture with another compound), the growth inhibition is 96% (active).

As to `CC(=O)Nc1c(Cl)c(Cl)c2c(c1Cl)Cc1cc(Cl)ccc1-2`, the growth inhibition was 99% (active).

Turning to `Cc1cc(C)nc(NS(=O)(=O)c2ccc(Nc3c4ccccc4nc4c(C(=O)NCCCN(CCO)CCO)cccc34)cc2)n1`, the growth inhibition is 3% (inactive).

As for `CCn1c2ccccc2c2ccc(N=Cc3ccc(N(C)C)cc3)cc21`, the growth inhibition is 25% (inactive).

For the compound `O=C(C(=Cc1ccccc1)C(=O)c1ccccc1)c1ccccc1`, the growth inhibition is 96% (active).

`c1ccc(C2=NC(c3ccccc3)=NS(S3=NC(c4ccccc4)=NC(c4ccccc4)=N3)=N2)cc1` (centres undefined): the growth inhibition was 97% (active).

Consider `Nc1nc(-c2ccccn2)cc2ccccc12`, for which the growth inhibition is 61% (inactive).

In the case of `CCN(CC)CCCn1c2cc(=O)c(=O)cc-2[nH]c2cc(C)ccc21`, the growth inhibition was 51% (inactive).

With `COc1cc(O)ccc1C(=S)SC`, the growth inhibition is 33% (inactive).

`O=[N+]([O-])C1=C(c2ccccc2)SC=C(c2ccccc2)S1`: the growth inhibition is 80% (active) and 28% (inactive).

Consider `N#CC1(C2SCCS2=O)C2=C(C(=O)c3ccccc3C2=O)N2CCCC21` (centres undefined), for which the growth inhibition is 80% (active).

On to `O=C1C=CC(=O)C(C2OC(=O)C(Br)=C2Br)=C1` (centres undefined), for which the growth inhibition is 7% (inactive).

As to `CN1CCN(CCCN2c3ccccc3Sc3ccc(C(F)(F)F)cc32)CC1`, the growth inhibition is 98% (active) and 95% (active).

`Cc1ccc(S(=O)(=O)C23C(N=NC2(C)C)C3(C)C)cc1` (centres undefined): the growth inhibition was -2% (inactive).

Take `COC(=O)C(=O)C(C(=O)C(c1ccccc1)c1ccccc1)c1nc2n(c1O)/C(=N/C(=O)Nc1ccc(Cl)cc1)N=N2` (centres undefined): the growth inhibition was 35% (inactive).

On to `O=C(O)c1ccc2c(c1)Cc1cc([N+](=O)[O-])ccc1-2`, for which the growth inhibition is 0% (inactive).

For `O=c1[nH]c2cc([N+](=O)[O-])ccc2nc1/C=C(\O)c1ccc([N+](=O)[O-])cc1`, the growth inhibition is 86% (active).

As for `c1ccc(C(c2ccccc2)n2ccnc2)cc1`, the growth inhibition is 2% (inactive).

As to `c1ccc2c(c1)CNc1ccccc1-2`, the growth inhibition is 60% (inactive).

As to `COC(=O)c1nnn(-c2ccc(S(N)(=O)=O)cc2)c1N`, the growth inhibition is -7% (inactive).

Consider `COC(=O)c1ccc(O)c(OC)c1`, for which the growth inhibition was 27% (inactive).

In the case of `O=c1[nH]c(SCc2c(Cl)c(Cl)c(Cl)c(Cl)c2Cl)nc(=S)[nH]1`, the growth inhibition is 55% (inactive).

As for `Cc1nc2c(ccc3[nH]c4ccccc4c32)s1`, the growth inhibition is 99% (active).
